Eleven compounds from ChEMBL document CHEMBL3988442, “University of Dundee, Small-Polar-MMV Screening Library” (2021) can be followed below.

For some of these results: Measured potencies and affinities stand elsewhere.

What all share (design): scale not given: direction of the effect not stated beside the values
In assay [1] the target is Protein translocase subunit SecA (Escherichia coli (strain K12)) (UniProt P10408). Nature of the assay: Assay to Identify E. coli SecA ATPase Inhibitors. The following applies: 30 µM. The class given is functional.
For assay [2], the target named is T1, Ubiquitin-activating enzyme e1, putative (Leishmania donovani (strain BPK282A1)) (UniProt E9BSI1).
T1 sequence (whole entry): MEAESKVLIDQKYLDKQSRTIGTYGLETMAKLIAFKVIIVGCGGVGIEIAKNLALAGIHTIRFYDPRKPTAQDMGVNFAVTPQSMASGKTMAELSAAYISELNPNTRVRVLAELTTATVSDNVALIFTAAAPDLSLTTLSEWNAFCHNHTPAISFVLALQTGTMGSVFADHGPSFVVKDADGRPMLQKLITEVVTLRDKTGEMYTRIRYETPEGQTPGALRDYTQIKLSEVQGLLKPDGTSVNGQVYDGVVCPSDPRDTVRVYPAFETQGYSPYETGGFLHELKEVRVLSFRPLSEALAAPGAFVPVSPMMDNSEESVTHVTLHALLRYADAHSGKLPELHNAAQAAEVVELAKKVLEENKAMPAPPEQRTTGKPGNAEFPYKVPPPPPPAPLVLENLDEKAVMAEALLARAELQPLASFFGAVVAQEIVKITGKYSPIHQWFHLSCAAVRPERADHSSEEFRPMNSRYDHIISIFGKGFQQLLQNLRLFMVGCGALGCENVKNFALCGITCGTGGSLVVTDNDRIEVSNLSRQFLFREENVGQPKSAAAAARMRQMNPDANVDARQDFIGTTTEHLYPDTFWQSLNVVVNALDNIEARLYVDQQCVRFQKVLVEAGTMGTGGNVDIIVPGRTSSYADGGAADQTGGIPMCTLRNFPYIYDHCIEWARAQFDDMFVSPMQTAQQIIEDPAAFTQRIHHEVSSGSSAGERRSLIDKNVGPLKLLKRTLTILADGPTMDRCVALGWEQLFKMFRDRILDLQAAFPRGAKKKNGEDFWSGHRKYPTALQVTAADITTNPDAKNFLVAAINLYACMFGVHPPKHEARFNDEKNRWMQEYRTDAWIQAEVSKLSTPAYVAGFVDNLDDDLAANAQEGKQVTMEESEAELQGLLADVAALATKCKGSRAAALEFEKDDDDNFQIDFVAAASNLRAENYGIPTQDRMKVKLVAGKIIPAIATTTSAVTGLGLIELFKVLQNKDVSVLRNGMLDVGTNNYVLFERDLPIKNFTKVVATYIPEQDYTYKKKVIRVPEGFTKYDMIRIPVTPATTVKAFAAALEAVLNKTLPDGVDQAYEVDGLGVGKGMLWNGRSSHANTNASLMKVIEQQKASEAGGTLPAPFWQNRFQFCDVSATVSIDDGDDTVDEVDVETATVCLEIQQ
Put plainly: Leishmania donovani Ubiquitin Activating Enzyme (LdE1). It counts as functional. The following applies: 30 µM.

For assay [3], the target named is AMP-activated protein kinase, AMPK (Homo sapiens) (UniProt P54646+O43741+P54619+Q9UGJ0+Q9Y478+Q13131+Q9UGI9). Nature of the assay: AMP-dependent Kinase enzyme assay. An in vitro enzyme assay that detects ADP turnover that is directly proportional to AMPK activity. This uses naive AMPK that is activated during the assay with MK-8722. The class given is functional. Particulars: 30 µM.

For assay [4], the target named is Sialic acid-binding Ig-like lectin 9 (Homo sapiens) (UniProt Q9Y336). Put plainly: Hs-Siglec9 ALPHAscreen SOP 20170721. Particulars: 10 µM.
For a further assay, the system named is Trypanosoma cruzi. Nature of the assay: Trypanosoma cruzi phosphomannomutase and mannose-1-phosphate guanylyltransferase assay. It counts as functional. Particulars: 10 µM.
The target in assay [5] is T2, Arginase-2, mitochondrial (Homo sapiens) (UniProt P78540).
T2 sequence (whole entry): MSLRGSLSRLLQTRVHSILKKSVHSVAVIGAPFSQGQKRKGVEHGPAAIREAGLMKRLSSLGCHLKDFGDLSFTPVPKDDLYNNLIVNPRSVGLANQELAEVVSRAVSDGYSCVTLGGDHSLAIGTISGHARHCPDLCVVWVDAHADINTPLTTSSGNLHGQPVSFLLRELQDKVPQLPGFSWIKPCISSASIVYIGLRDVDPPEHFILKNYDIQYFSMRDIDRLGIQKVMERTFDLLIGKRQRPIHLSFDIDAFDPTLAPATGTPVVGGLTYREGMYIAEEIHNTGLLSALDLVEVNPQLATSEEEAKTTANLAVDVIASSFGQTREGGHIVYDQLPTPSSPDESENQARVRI
Put plainly: in vitro enzyme assay to detect the production of urea directly proportional to the activity of Arginase II. Further: in the data most compounds retested in dose-response had high values. It counts as functional. The following applies: 33.3 µM.

Assay [6] addresses T3, Proteasome subunit beta (Trypanosoma cruzi) (UniProt O96673).
T3 sequence (whole entry): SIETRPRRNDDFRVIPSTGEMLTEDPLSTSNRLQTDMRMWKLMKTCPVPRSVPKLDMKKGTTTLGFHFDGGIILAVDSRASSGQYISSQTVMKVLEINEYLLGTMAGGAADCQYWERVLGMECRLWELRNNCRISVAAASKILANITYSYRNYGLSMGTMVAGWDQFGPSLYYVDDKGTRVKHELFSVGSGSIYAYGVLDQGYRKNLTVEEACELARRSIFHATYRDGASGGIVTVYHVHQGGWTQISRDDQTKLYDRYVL
Put plainly: Trypanosoma cruzi proteasome chymotrypsin-like activity (TcProtChymo) assay. Further: in the data most compounds retested in dose-response had high values. It counts as functional. The following applies: 9.37 µM.

For another assay, the species on record is Homo sapiens. Nature of the assay: To identify inhibition of the IFN signalling (Jak-Stat) pathway via expression of an eGFP reporter gene under the control of an IFN-stimulated response element (ISRE) containing MxA promoter. It counts as functional. Particulars: 30 µM.
In assay [7] the target is T4, Tyrosyl-tRNA synthetase, putative (Trypanosoma cruzi (strain CL Brener)) (UniProt Q4DSP6).
T4 sequence (whole entry): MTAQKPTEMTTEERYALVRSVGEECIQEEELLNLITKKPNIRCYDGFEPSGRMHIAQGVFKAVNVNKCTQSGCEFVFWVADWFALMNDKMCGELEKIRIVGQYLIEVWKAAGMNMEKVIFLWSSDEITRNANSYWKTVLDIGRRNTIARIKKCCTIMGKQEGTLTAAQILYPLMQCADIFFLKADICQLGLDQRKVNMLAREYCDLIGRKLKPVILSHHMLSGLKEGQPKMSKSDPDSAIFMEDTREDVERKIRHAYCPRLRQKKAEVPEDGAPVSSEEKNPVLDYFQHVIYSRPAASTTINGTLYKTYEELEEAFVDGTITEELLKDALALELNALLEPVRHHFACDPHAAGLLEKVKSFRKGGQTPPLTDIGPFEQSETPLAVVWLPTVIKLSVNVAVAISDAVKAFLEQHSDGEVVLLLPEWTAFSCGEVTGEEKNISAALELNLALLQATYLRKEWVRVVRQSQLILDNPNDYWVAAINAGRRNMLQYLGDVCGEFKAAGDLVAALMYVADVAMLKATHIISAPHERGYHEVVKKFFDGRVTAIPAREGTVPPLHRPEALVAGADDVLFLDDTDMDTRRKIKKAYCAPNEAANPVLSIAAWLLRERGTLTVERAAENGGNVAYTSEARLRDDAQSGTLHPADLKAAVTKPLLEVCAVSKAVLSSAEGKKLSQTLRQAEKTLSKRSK
Nature of the assay: Trypanosoma cruzi tyrosyl tRNA synthetase (TcYRS) _High Tyrosine SOP. Further: in the data most compounds retested in dose-response had high values. It counts as functional. Particulars: 30 µM.

For assay [8], the target named is T4, Tyrosyl-tRNA synthetase, putative (Trypanosoma cruzi (strain CL Brener)). Nature of the assay: Trypanosoma cruzi tyrosyl tRNA synthetase (TcYRS) SOP. It counts as functional. The following applies: 30 µM.
The target in assay [9] is Chromo domain-containing protein 1 (Saccharomyces cerevisiae (strain ATCC 204508 / S288c) (Baker's yeast)) (UniProt P32657). Nature of the assay: ScCHD-1 Enzyme Inhibition Assay. Further: in the data most compounds retested in dose-response had high values. The class given is functional. The following applies: 30 µM.
Chain of Chromo domain-containing protein 1 (Saccharomyces cerevisiae (strain ATCC 204508 / S288c) (Baker's yeast)) (P32657 whole entry, the tested form may be a part): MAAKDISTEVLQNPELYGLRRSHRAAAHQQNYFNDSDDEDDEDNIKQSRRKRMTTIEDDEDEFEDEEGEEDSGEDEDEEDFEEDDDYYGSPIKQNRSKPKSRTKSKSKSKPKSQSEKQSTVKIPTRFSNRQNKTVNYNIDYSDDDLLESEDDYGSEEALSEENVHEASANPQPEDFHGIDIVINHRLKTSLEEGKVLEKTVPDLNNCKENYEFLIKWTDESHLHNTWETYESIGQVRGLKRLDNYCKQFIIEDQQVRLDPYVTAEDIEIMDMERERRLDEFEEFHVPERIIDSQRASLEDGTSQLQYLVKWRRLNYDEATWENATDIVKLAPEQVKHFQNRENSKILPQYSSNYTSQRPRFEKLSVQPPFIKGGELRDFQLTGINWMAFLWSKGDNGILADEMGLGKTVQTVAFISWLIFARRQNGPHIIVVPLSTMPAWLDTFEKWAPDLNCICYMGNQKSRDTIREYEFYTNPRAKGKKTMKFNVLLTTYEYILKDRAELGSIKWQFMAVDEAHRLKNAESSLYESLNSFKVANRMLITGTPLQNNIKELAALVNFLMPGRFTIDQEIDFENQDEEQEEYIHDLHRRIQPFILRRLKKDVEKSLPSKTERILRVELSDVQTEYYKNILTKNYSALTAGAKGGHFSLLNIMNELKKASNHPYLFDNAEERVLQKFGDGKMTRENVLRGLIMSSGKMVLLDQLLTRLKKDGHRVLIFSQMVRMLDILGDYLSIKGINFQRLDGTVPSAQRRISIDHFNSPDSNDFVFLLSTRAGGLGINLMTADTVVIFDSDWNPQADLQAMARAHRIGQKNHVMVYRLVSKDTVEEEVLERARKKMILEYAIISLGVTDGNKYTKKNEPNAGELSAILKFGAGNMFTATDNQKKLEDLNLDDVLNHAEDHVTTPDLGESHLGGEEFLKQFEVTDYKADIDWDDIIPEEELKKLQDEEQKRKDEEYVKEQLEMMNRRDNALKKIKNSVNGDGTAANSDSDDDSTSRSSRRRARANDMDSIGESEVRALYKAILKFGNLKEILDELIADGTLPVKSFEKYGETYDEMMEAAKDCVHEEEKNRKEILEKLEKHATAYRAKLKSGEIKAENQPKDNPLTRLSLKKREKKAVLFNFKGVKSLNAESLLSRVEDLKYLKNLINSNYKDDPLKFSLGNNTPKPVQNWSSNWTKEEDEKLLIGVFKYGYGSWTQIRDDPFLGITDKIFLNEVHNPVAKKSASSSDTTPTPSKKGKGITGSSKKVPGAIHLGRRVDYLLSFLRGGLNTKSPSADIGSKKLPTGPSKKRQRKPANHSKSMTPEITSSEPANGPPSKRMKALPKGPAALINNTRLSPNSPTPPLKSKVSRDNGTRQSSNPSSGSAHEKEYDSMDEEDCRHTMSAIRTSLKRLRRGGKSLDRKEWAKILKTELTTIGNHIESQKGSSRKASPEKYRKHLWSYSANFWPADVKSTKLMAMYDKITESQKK

Chain of Sialic acid-binding Ig-like lectin 9 (Homo sapiens) (Q9Y336 whole entry): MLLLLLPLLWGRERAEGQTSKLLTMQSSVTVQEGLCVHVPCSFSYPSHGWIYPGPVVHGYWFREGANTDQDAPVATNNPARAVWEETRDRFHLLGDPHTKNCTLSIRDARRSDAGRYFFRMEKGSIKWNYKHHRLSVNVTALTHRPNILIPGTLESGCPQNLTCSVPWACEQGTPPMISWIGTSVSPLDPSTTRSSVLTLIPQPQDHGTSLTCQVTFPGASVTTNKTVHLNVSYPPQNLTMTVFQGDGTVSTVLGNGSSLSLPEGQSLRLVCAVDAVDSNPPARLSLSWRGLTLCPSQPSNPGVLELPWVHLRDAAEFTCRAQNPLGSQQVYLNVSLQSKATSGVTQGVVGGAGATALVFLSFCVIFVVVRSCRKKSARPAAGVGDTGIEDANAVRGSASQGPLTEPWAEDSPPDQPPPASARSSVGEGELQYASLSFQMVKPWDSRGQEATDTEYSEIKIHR
Chain of Protein translocase subunit SecA (Escherichia coli (strain K12)) (P10408 whole entry): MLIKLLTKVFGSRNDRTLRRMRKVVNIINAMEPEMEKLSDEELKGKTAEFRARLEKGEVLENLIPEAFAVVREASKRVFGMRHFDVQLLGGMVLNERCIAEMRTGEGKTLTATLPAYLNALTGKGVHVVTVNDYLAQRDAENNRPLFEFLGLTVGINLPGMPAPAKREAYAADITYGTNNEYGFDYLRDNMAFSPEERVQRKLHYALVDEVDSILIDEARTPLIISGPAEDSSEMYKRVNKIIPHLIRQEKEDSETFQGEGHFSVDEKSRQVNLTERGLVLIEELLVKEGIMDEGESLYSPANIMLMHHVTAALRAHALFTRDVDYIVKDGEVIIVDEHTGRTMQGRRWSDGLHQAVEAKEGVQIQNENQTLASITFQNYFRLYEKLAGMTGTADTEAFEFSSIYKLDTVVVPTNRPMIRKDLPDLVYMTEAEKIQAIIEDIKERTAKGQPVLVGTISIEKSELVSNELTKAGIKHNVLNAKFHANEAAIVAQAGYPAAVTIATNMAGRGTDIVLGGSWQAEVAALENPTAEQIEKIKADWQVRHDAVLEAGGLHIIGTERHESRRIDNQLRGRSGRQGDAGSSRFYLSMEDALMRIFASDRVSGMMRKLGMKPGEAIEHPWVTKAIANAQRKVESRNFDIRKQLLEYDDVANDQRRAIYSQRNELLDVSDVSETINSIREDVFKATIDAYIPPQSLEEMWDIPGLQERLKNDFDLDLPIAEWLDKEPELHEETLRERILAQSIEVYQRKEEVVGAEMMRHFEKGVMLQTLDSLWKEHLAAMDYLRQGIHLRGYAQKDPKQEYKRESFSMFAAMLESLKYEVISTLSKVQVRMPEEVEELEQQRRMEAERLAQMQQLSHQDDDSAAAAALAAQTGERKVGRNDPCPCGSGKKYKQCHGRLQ

As to `CCOC(=O)C1CCN(Cc2csc(C(C)(C)C)n2)CC1`, the Percent Effect in assay [1] was 1.04%; in assay [2], 0%; in assay [3], 2.22%; in assay [4], 11%; in the assay with Trypanosoma cruzi it was -3.12%; in assay [5], 9.89%. The Percent Effect is -5.98% in assay [6]; 4.26% in the assay filed under Homo sapiens; 4.43% in assay [7]; -3.8% in assay [8]; -1.95% in [9].
As to `Cc1cccc2c1cnn2CCCNC(=O)CCCC(=O)O`, the Percent Effect in [1] is -1.56%; in [2], 5.2%; in assay [3], 4.98%; in assay [4], 7.89%; in the assay with Trypanosoma cruzi, 4.42%; in assay [5] it was -112%. The Percent Effect in assay [6] is 0%; in the assay filed under Homo sapiens, 2.46%; in [7] it was 4.3%; in [8] it was 16.1%; in assay [9] it was -2.54%.
On to `CC(C)n1ncc2c1NC(=O)CC21C(=O)Nc2c(Cl)cc(Cl)cc21` (stereo unspecified), for which the Percent Effect in [1] is -1.94%; in assay [2] it was 6.67%; in assay [3], 3.17%; in assay [4], 6.18%; with Trypanosoma cruzi, -0.197%; in assay [5] it was -9.33%. The Percent Effect is 1.29% in [6]; 13.3% in the assay filed under Homo sapiens; 2.12% in assay [7]; 10.3% in assay [8]; -4.48% in assay [9].
`O=C(NC1CC1)[C@H]1C[C@H]2OCC[C@H]2N(CC2CC2)C1`: the Percent Effect in assay [1] was -4.51%; in assay [2] it was -2.67%; in assay [3] it was 3.02%; in assay [4], 9.5%; in the assay with Trypanosoma cruzi, -3.28%; in assay [5] it was -55.7%. Besides, the Percent Effect in assay [6] was 0.513%; in the assay listed under Homo sapiens, 6.42%; in assay [7], -4.17%; in assay [8] it was -7.5%; in [9], 4.05%.
With `Cc1cnn(CC(C)NCc2ccc(S(C)(=O)=O)cc2)c1` (stereo unspecified), the Percent Effect in assay [1] is -2.77%; in [2], 13.9%; in assay [3], -0.525%; in assay [4], 2.13%; in the assay with Trypanosoma cruzi, -1.74%; in [5], -3.23%. The Percent Effect is 12.3% in [6]; 0.644% in the assay listed under Homo sapiens; 8.33% in [7]; 25.3% in assay [8]; -28% in assay [9].
As for `Cc1nc(CN(C)C2CCN(Cc3ccno3)C2)no1` (stereo unspecified), the Percent Effect in assay [1] was -3.58%; in assay [2], 18.2%; in assay [3], -53.5%; in [4], -23.7%; with Trypanosoma cruzi, 5.19%; in assay [5], -7.79%. The Percent Effect stood at 29.4% in [6]; 4.64% in the assay filed under Homo sapiens; 3.81% in assay [7]; 18.8% in [8]; 3.1% in [9].
In the case of `O=C(c1cc(F)ccc1F)C1CCN(C(=O)c2ccccn2)CC1`, the Percent Effect in assay [1] is -3.32%; in assay [2], 13%; in assay [3] it was 3.21%; in assay [4], -2.77%; with Trypanosoma cruzi it was 1.27%; in assay [5] it was 3.58%. The Percent Effect is 17.1% in assay [6]; 21.7% in the assay filed under Homo sapiens; 7.62% in [7]; 23.5% in assay [8]; -13.2% in assay [9].
In the case of `O=C(c1ccc2c(c1)CCC2)N1C[C@@H](CN2CCOCC2)[C@@H](CO)C1`, the Percent Effect in assay [1] was -4.64%; in [2], 2.67%; in assay [3], 1.02%; in [4], 21.3%; in the assay on Trypanosoma cruzi, -6.52%; in assay [5], 0%. Further, the Percent Effect in [6] is 1.22%; in the assay filed under Homo sapiens, 0.733%; in assay [7] it was 3.83%; in assay [8], 3.7%; in assay [9] it was -3.15%.
`CS(=O)(=O)NCCCN1CCCCC1c1cc2ccccc2[nH]1` (stereo unspecified): the Percent Effect was -6.23% in assay [1]; 15.2% in [2]; -13% in assay [3]; 11.7% in assay [4]; 8.03% with Trypanosoma cruzi; -7.22% in assay [5]. The Percent Effect is 5.65% in [6]; -8.5% in the assay filed under Homo sapiens; 1.48% in assay [7]; 16.5% in [8]; -7.23% in assay [9].
With `CC(C)CC1SCC(=O)Nc2c1cnn2C(C)C` (stereo unspecified), the Percent Effect was -3.15% in [1]; 22.7% in assay [2]; 1.11% in assay [3]; 2.31% in [4]; 4.71% in the assay on Trypanosoma cruzi; -4.05% in assay [5]. Besides, the Percent Effect in [6] was 16.3%; in the assay filed under Homo sapiens it was 5.92%; in [7], 7.41%; in [8], 20.5%; in assay [9] it was -5.98%.
`Cc1nn(C)c(C)c1CC(=O)N1CCCC(n2cccn2)C1` (stereo unspecified): the Percent Effect is -2.93% in [1]; -5.26% in assay [2]; -2.25% in [3]; -1.17% in assay [4]; 6.26% with Trypanosoma cruzi; -5.4% in [5]. The Percent Effect is 2.12% in [6]; -14.2% in the assay filed under Homo sapiens; 3.45% in [7]; 3.7% in [8]; 0.321% in [9].
